Screening results deposited in PubChem BioAssay by National Center for Advancing Translational Sciences (NCATS).
UbGFP stabilizer – Ubiquitin-GFP Assay; Ubiquitin-GFP reporter cells, proteasome inhibition, GFP fluorescence; response scale: untreated = 0%, 10 µM MG-132 = 100%; Potency, µM (titrated, usually from 45.9 µM), usual class: activators; 67,000 tested, under 10 active; AID 526, 2006; active = well fitted activation curve with a large enough effect, not every such curve was filed as active; inconclusive = small, poorly fitted or top-dose-only effect, or another doubt; inactive = no such curve, though single readings can be large or run the other way
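U2OS Ub(G76V)-GFP reporter; O/N plating, 0.5% FBS; cpd 46 uM–2.9 nM, 4 h, 37 °C; GFP+ cell count, 488/515 nm; norm. to basal vs 10 uM MG-132; CRC fit.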
Caspase-7 inhib – qHTS Assay for Allosteric/Competitive Inhibitors of Caspase-7; Potency, µM (highest dose often 57.5 µM), usual class: inhibitors; P55210; 75,000 compounds, 0.02% hits; recombinant caspase-7, Ac-DEVD-AFC fluorescence rate; active = well fitted inhibition curve with a large enough effect in the main read-out, with a control signal flat, not every such curve was filed as active; inconclusive = small, poorly fitted or top-dose-only effect, or a change in a side signal
GBA mod – Glucocerebrosidase. Lysosomal acid glucosylceramidase (Homo sapiens), P04062. purified enzyme, resorufin glucoside fluorescence (screen aimed at inhibitors), 20 min. Potency, µM. 48,000 compounds, 1.1% hits. AID 360, 2006; in the data active = potency below about 15 µM; inconclusive = mostly about 16 µM to 33 µM;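 note: the screen sought inhibitors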
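Wild-type enzyme at 0.2 nM final in 50mM citric acid/KH2PO4, 10mM sodium taurocholate, 0.01% tween-20, pH 5.9, with resorufin beta-D-glucopyranoside at 30 uM final. Compounds titrated, 20 min at RT, red fluorescence read; AC50 from titration.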
Epigenetic mod – qHTS Assay for Epigenetic Modulators; Potency, µM (series often up to 46.1 µM); mouse C127i GFP locus derepression, cytometry, 30 h; AID 597, 2007; 68,000 compounds, 0.09% hits
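Derepression screen: silenced CMV-GFP reporter in murine C127i cells, 30 h compound incubation at 37 C, washed cells imaged by laser-scanning cytometer to enumerate GFP-expressing objects of 20 to 120 um.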
HBB splicing – qHTS Assay for Modulators of Hemoglobin Beta Chain Splicing; 65,000 compounds, 0.06% hits; Potency, µM (highest dose often 46.1 µM), usual class: activators; HBB splicing reporter cell assay, activation; EGFP reporter with mutant IVS2-654 intron; response scale: normalised to 500 nM splice-correcting PNA
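HeLa cells stably expressing EGFP interrupted by mutant beta-globin intron 2 (IVS2-654), 500/well in 2% FCS. Treated with compound for 2 days at 37C. Splicing correction scored as total well GFP intensity (488 nm excitation, 500-520 nm emission); 500 nM antisense PNA served as control.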
Casp1 inh – qHTS Assay for Allosteric/Competitive Inhibitors of Caspase-1. P29466. Caspase-1 enzyme, Ac-WEHD-AFC fluorogenic rate. Potency, µM (top dose mostly 57.5 µM), hits mostly inhibitors. 75,000 compounds, 0.03% hits
Numbers stand for hits; – = inactive; ? = inconclusive; · = no result shown; [ ] = another dose, or the depositor's remark. This is one part of a sample in which hits are shown more often than they occur. Unless noted, calls come from the whole dose curve; as a rule, active = well fitted curve in the direction sought with a large enough effect; inconclusive = small, poorly fitted or top-dose-only effect, or another doubt; inactive = no such curve, though single readings can be large; an effect the other way counts as inactive or inconclusive.

SMILES | UbGFP stabilizer | Caspase-7 inhib | GBA mod | Epigenetic mod | HBB splicing | Casp1 inh
Cc1ccc(-n2ncc3c(N4CCC(C(N)=O)CC4)ncnc32)c(C)c1 | · | · | · | – | · | ·
COc1ccc(-n2c(=O)c(-c3cccs3)nc3cnc(Nc4cccc(OC)c4)nc32)cc1 | ? | ? | · | 3.2µM | 10µM | ·
CC1=C(C(=O)OCCOC(C)C)C(c2cc3c(cc2Br)OCO3)C2=C(CCCC2=O)N1 (stereo unspecified) | – | – | 11 | – | · | ?
O=C(CCn1c(=O)oc2ccccc21)Nc1nccs1 | – | – | – | – | – | –
CSc1oc(-c2ccccc2)nc1S(=O)(=O)c1ccc(F)cc1 | – | – | – | – | – | –
O=C(Cn1cnnn1)OCC(=O)c1ccc(Cl)s1 | – | – | · | – | 13µM | –
c1ccc2c(c1)[nH]c1nc(SCCN3CCOCC3)nnc12 | – | – | ? | – | – | –
Oc1cc2ccccc2cc1-c1n[nH]c(=S)o1 | – | – | 12 | – | · | –
CC(C)OP(=O)(c1ccc(N(C)C)cc1)C(O)c1ccccc1F (stereo unspecified) | – | – | – | – | – | –
Cc1ccc(Cn2nnc3c(=O)[nH]c(C4CCN(S(=O)(=O)c5ccc(F)cc5)CC4)nc32)cc1 | – | – | 5.5 | – | – | –
O=C(NCCN1CCOCC1)c1ccc2c(c1)ncn2C1CCCCC1 | – | – | 15 | – | – | –
O=C1NCCCC2c3cc(O)c4ccccc4c3OC12N1CCCCC1 (stereo unspecified) | – | ? | – | – | –[1.84 µM] | 32µM
Cc1ccc(C)c(CSc2nnc(-c3cccnc3)n2N)c1 | – | – | 4.2 | – | – | –
COc1ccc(N2CCN(Cc3nc(N)nc(N4CCCc5ccccc54)n3)CC2)cc1 | – | – | 7.6 | – | – | –
C1=C(c2ccccc2)CCN(c2nc3ccccc3n3cnnc23)C1 | – | – | · | – | – | –
CCn1c(=O)c(=O)[nH]c2cc(C(=O)Nc3ccc(S(=O)(=O)N4CCCC4)cc3)ccc21 | – | – | 5.1 | – | – | –
CC(=O)NC(CC(C)C)C(=O)NC(Cc1ccccc1)C(N)=O (stereo unspecified) | – | – | – | – | – | –
O=C(Nc1ccc(Nc2ccccc2)cc1)N1CCOCC1 | – | – | 2 | – | – | –
COc1ccc(OC)c(NC(=O)c2ccc(NS(=O)(=O)c3c(C)noc3C)cc2)c1 | – | – | ? | – | – | –
CCOC(=O)C1CCN(c2nc(-c3ccccc3)nc3c2oc2ccccc23)CC1 | – | – | 7.4 | – | – | –
CCc1nnc(NC(=O)c2ccc(S(=O)(=O)N3CCOCC3)cc2)s1 | – | – | · | · | – | –
COCCNC(=O)C(c1ccc(C)cc1)N(C(=O)CCC(=O)Nc1ccccn1)C1CCCC1 (stereo unspecified) | – | – | – | – | – | –
N#Cc1c(C(F)(F)F)cc(-c2ccccc2)nc1SCc1nc(N)nc(N2CCOCC2)n1 | – | – | – | 10µM | 10µM | ?
O=S1(=O)C=C(Sc2nc3ccccc3s2)c2ccccc21 | – | – | 11 | – | – | –
CCc1nnc(NC(=O)CSc2nnc(-c3ccccc3NC(=O)c3ccccc3)o2)s1 | – | – | – | – | · | –
SMILES | UbGFP stabilizer | Caspase-7 inhib | GBA mod | Epigenetic mod | HBB splicing | Casp1 inh
Cc1ccc(S(=O)(=O)Nc2ccccc2C(=O)c2ccc(C)c(C)c2)cc1 | –[9.17 µM] | –[11.5 µM] | · | –[9.22 µM] | –[9.22 µM] | –[11.5 µM]
CCC(c1nnnn1CCOC)N1CCN(c2cccc(C(F)(F)F)c2)CC1 (stereo unspecified) | – | – | · | – | – | –
Cc1ccc(S(=O)(=O)Nc2cc(C(=O)NCCN3CCCC3)ccc2N2CCCCC2)cc1 | – | – | 10 | – | – | –
Cc1ccc(C(=O)Nc2ccccc2C(=O)NC(CC(=O)O)C(=O)O)cc1 (stereo unspecified) | – | – | 10 | – | – | –
CCC1CCCCN1S(=O)(=O)c1ccc(NC(=O)CSc2ncccc2C(=O)O)cc1 (stereo unspecified) | – | – | – | – | · | –
Clc1ccc2nc(-c3ccccc3)[nH]c2c1 | · | – | · | · | · | –
N#Cc1ccccc1NC(=O)CSc1nnc(-c2ccccc2O)n1-c1ccccc1 | – | – | · | – | – | –
Fc1cc2nc(-c3ccncc3)[nH]c2cc1F | – | – | 14 | – | – | –
OC[C@H](S)CS | –[9.17 µM] | –[11.5 µM] | · | 3.2µM | –[9.22 µM] | –[11.5 µM]
COc1ccc(-c2nnc3sc(CN4C(=O)c5ccccc5C4=O)nn23)cc1 | – | – | · | – | – | –
O=C(Nc1cccc(C(F)(F)F)c1)c1cc(-c2cccs2)on1 | – | – | 4.85 | – | – | –
COc1cc(NC(=O)c2ccc(NS(=O)(=O)c3c(C)noc3C)cc2)cc(OC)c1 | – | – | 11 | – | – | –
Cc1oc2cc(OC(C)C(=O)O)ccc2c(=O)c1Oc1ccccc1 (stereo unspecified) | – | – | – | – | – | –
Cc1cncn1CCc1nc2c3ccccc3nc(=S)n2[nH]1 | – | – | – | – | – | –
Cc1cc(S(=O)(=O)N(Cc2ccccc2)Cc2ccc(N(C)C)cc2)ccc1-n1cnnn1 | – | – | 8.5 | – | · | –
CCC(C)NC(=O)CCC(=O)Nc1ccc2nc(N3CCOCC3)cc(C)c2c1 (stereo unspecified) | – | – | 6.1 | – | – | –
CC(=O)Nc1ccc(S(=O)(=O)Nc2ccc(NC(=O)c3ccco3)cc2)cc1 | – | – | 11 | – | – | –
O=C(c1ccco1)N1CCN(CC(=O)N2CCCc3c2c(=O)oc2ccc(O)cc32)CC1 | – | – | – | – | – | –
CCOC(=O)CSc1nnc(-c2ccccc2NC(=O)c2ccccc2)o1 | – | – | 8.3 | – | · | –
COc1cc2nc(=S)n3[nH]c(CCn4nc(C)cc4C)nc3c2cc1OC | – | – | – | 10µM | – | –
CN(C)C(=O)c1c(-c2ccccc2)oc2ccc(O)cc12 | – | · | – | – | – | –
COc1ccc(C)cc1S(=O)(=O)N(CC(=O)O)c1ccccc1 | – | – | – | – | – | –
O=C(CC1N=C2c3ccccc3N=C(SCc3ccc(Cl)cc3)N2C1=O)NCc1ccco1 (stereo unspecified) | – | – | – | – | – | –
CCc1nnc(NC(=O)c2cccc(S(=O)(=O)N3CCN(c4ccccc4)CC3)c2)s1 | – | – | 9.8 | – | – | –
Cc1ccc(C)c(S(=O)(=O)N2CCC(c3nc4c(nnn4Cc4ccc(F)cc4)c(=O)[nH]3)CC2)c1 | – | – | 7.1 | – | – | –
COCCn1c(=O)c(-c2ccc(F)cc2)nc2cnc(Nc3cccc(OC)c3)nc21 | ? | ? | · | –[9.22 µM] | 20µM | ·
COCCNc1c(-c2ccc(O)cc2)nc2ccc(Cl)cn12 | – | ? | 6.9 | – | · | ·
O=C(NCC12CC3CC(CC(C3)C1)C2)c1cc2n(n1)C(C(F)(F)F)CC(c1ccco1)N2 (stereo unspecified) | – | – | 13 | – | – | –
